From PubChem
PvdQ acylase – blocks Pseudomonas aeruginosa PvdQ acylase activity; inhibition, % at 10 µM; purified PvdQ acylase, fluorescence plate reader; hit rate 0.063% among 340,000; AID 488965; in the data active means inhibition above about 30%, passing the limit was not always enough; inconclusive means no clear call, values can overlap the other calls
Glyco luc inh – N-linked glycosylation inhibition; hit rate 0.23% among 360,000; AID 588692; D54 ERlucT glycosylation luciferase reporter, 24 h; percent of 100 nM tunicamycin response; reporter increase, % at 12.5 µM;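 active means mean luciferase reporter signal, scaled so untreated is 0 and the glycosylation-blocking control 100, at or above a set limit in every replicate; inconclusive means mean reaches the limit but not every replicate does; inactive means mean below the limit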;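 further: luciferase carries N-glycosylation sites so blocking glycosylation raises the light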
esBAF inh – blocks esBAF chromatin remodeling in mouse ES cells; reporter increase, % at 12.5 µM; AID 602393; hit rate 2% among 350,000; Bmi1-luciferase knock-in reporter, 24 h; 100% = twice the neutral-well signal; in the data active means activation above about 40%; inconclusive means no clear call, values can overlap the other calls;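 further: a rise in the Bmi1 reporter signal indicates esBAF inhibition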
Wnt act – activators of Wnt/beta-catenin signaling | activation, % at 9.35 µM | Wnt/beta-catenin reporter cell assay, activator, plate reader | hit rate 1.2% among 300,000; in the data active means activation above about 30%, passing the limit was not always enough; inconclusive means no clear call, values can overlap the other calls
Vif imaging – HIV Vif inhibition; inhibition, % at 7.49 µM; AID 602346; hit rate 0.35% among 340,000; HEK293T cells, Vif self-association by quenched fluorescence, imaging, 24 h; in the data active means inhibition above about 50%, passing the limit was not always enough; inconclusive means no clear call, values can overlap the other calls; inactive means below about 31%
MITF TRPM1 HTS – MITF TRPM1 promoter activation in melanoma cells; SK-MEL-5 TRPM1-promoter luciferase, 24 h; % of positive control, neutral wells = 0; activation, % at 12.5 µM; hit rate 0.75% among 300,000; AID 588334;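 active means mean activation of at least 80% with every replicate also reaching 80%; inconclusive means mean reaches 80% but some replicate falls short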
Hits are given with their value; - = inactive; ? = inconclusive; . = not tested or not shown. Compounds with a hit are over-represented: about 2.9% of the library has one in this group of screens.

SMILES	PvdQ acylase	Glyco luc inh	esBAF inh	Wnt act	Vif imaging	MITF TRPM1 HTS
COc1ccc(-c2c(C)nc3c(-c4ccsc4)cnn3c2N)cc1	-	-	-	-	-	94
COc1ccccc1C(=O)Nc1cccc(SC)c1	-	-	.	-	-	-
Cc1cccc(C(=O)NCC(c2ccco2)N(C)C)c1 (stereo not drawn)	-	-	-	-	-	-
Cc1c(C(=O)Nc2ccncc2)oc2ccccc12	-	-	-	-	-	.
CCCCN(C)S(=O)(=O)c1ccc(C(=O)N=c2sc3cc(NC(C)=O)ccc3n2C)cc1	-	-	.	38.9	-	-
CO[C@H]1CN(C)C(=O)c2cc(NC(=O)NC3CCCCC3)ccc2OC[C@@H](C)N(CCc2ccccc2)C[C@@H]1C	.	.	-	.	.	.
O=C(c1ccc(Br)cc1)c1cn[nH]c1-c1ccccc1O	-	-	-	-	-	-
COc1cc2c(cc1NC(=O)c1cccnc1)oc1ccccc12	-	-	72	.	-	-
COC(=O)COc1ccc(/C=N/NC(=O)CN(c2ccccc2OC)S(=O)(=O)c2ccccc2)cc1	-	-	-	-	57	-
Cc1cnc(C(=O)Nc2ccc(OC(F)(F)F)cc2)cn1	-	-	44	-	-	.
CC(c1nccs1)N(C)C(=O)c1cn(Cc2cccc3ccccc23)nn1 (stereo not drawn)	-	-	48	-	-	-
O=C(c1ccccc1)c1ccc(N2CCCC2)cc1	-	-	60	-	.	94
COc1ccc(NC(=O)CSc2ccccc2)c(OC)c1	-	-	56	.	-	-
C[C@H](O)C#Cc1ccc([C@@H]2[C@@H](CO)N3CCCCN(C(=O)c4ccncc4)C[C@H]23)cc1	.	.	-	.	.	.
Cc1ccc(-c2nnc(Cc3ccc([N+](=O)[O-])cc3)o2)cc1	-	-	-	?	?	94
Cc1ccc2nc(-c3cccc(N)c3)oc2c1	-	-	.	-	-	-
S=C(NC1CCCC1)NC1CCCC1	-	-	.	-	53	-
COc1cccc(C(=O)NC2CC3CCCC(C2)N3CC(=O)Nc2ccccc2C(F)(F)F)c1 (stereo not drawn)	-	-	-	-	-	-
O=S(=O)(Nc1ccccc1)c1ccc(-c2cnc(C3CC3)o2)cc1	-	-	-	-	-	-
COc1ccc2cc(C(=O)NCC(=O)O)sc(=O)c2c1OC	-	-	.	.	-	-
Clc1ccc(-c2nnc(N3CCCC3)nn2)cc1	-	-	-	35	-	.
N/C(=N\OC(=O)Cc1cccs1)c1ccc(Cl)cc1	-	-	81	34	-	-
CC(=O)c1cccc(NC(=O)NC2CC3CCCC(C2)N3CC(C)C)c1 (stereo not drawn)	-	-	-	-	54	-
C[C@@H]1CN([C@H](C)CO)C(=O)c2cc(NC(=O)Nc3ccc4c(c3)OCO4)ccc2O[C@H]1CN(C)C(=O)Nc1ccc(F)cc1	.	.	-	.	.	.
COC(=O)c1ccc(CSc2nc(N)cc(N)n2)cc1	-	-	52	.	-	-
SMILES	PvdQ acylase	Glyco luc inh	esBAF inh	Wnt act	Vif imaging	MITF TRPM1 HTS
CCc1nc(NC(C)(C)C)c2cnn(-c3ccccc3)c2n1	-	-	73.5	-	-	?
COc1ccc2oc3ccc(OC)cc3c(=O)c2c1	-	-	98	.	-	.
CCOc1ccc(Nc2nc3c(c(=O)[nH]2)CCCC3)cc1	-	-	-	-	-	-
N#Cc1ccc(C#Cc2ccc3oc4ccccc4c(=O)c3c2)cc1	-	-	-	-	-	-
Cc1cc(C(=O)COC(=O)c2ccc(NC(=O)CC#N)cc2)c(C)n1CC(F)(F)F	.	-	62	-	-	.
CCc1nnc(NC(=O)C23CC4CC(CC(C4)C2)C3)s1	-	-	56	-	-	-
S=c1[nH]nc(Nc2cccc(Cl)c2)s1	-	-	.	-	-	-
C[C@@H]1CN([C@H](C)CO)C(=O)Cc2cc(NS(=O)(=O)c3cccs3)ccc2O[C@H]1CN(C)S(=O)(=O)c1cccs1	.	.	-	.	.	.
COc1ccc(S(=O)(=O)N(C)C[C@@H]2Oc3ccc(NC(=O)NC4CCCCC4)cc3CC(=O)N([C@@H](C)CO)C[C@@H]2C)cc1	.	.	-	.	.	.
Cn1cc(Cl)c(C(=O)Nc2nc3ccc([N+](=O)[O-])cc3s2)n1	-	-	.	-	-	-
Cc1noc(C)c1NC(=O)Nc1cccc2c1O[C@@H](CN(C)S(=O)(=O)c1ccc(F)cc1)[C@@H](C)CN([C@H](C)CO)C2=O	.	.	-	.	.	.
COc1ccc(Cl)cc1NC(=O)c1ccc2c(SCC(=O)O)c3c(nc2c1)CCCC3	-	-	-	-	-	-
CC(C)c1cc(C(=O)NC2CCCCC2)no1	-	-	-	.	-	-
CN1C(=O)c2cc(NC(=O)c3ccc(C#N)cc3)ccc2OC[C@H]2O[C@@H](CC(=O)NC3Cc4ccccc4C3)CC[C@@H]21	.	.	-	.	.	.
Cn1ccsc1=NC(=O)c1ccc(S(=O)(=O)C(F)F)cc1	-	-	58	-	-	-
c1csc(-c2noc(COc3ccc4c(c3)CCCC4)n2)c1	-	-	-	36	-	140
CC(OC(=O)c1ccc(Br)o1)C(=O)Nc1ccc2c(c1)OCCO2 (stereo not drawn)	-	-	-	-	-	-
COC(=O)C1C(=O)c2c([nH]c(C(=O)OCC3CCCO3)c2C)CC1C (stereo not drawn)	-	-	55	-	-	?
COc1cc2c(cc1OC)C(C)N(C(=O)Nc1ccccc1)CC2 (stereo not drawn)	-	35	-	-	-	-
Cc1cc(N2CCCCC2)nc(SCC(=O)c2ccccc2)n1	-	-	53	?	-	.
O=C(C[C@@H]1CC[C@@H]2[C@H](COC[C@H](O)CN2Cc2ccc(C(F)(F)F)cc2)O1)NCCc1ccccc1	.	.	-	.	.	.
CN1C2=CC=CC=CC2=[N+](C)C12C([N+](=O)[O-])=CC(=[N+]([O-])[O-])C=C2[N+](=O)[O-] (stereo not drawn)	-	29.1	-	106.3	.	.
COCCNC(=O)C[C@H]1C[C@H]2c3cc(NC(=O)CN(C)C)ccc3O[C@H]2[C@H](CO)O1	.	.	-	.	.	.
CCOC(=O)c1cnc(SCc2ccc(C)cc2)nc1N	-	-	61	.	-	-
COCC(=O)Nc1ccc2c(c1)OC[C@@H](C)N(CCC(F)(F)F)C[C@H](C)[C@H](OC)CN(C)C2=O	.	.	-	.	.	.
SMILES	PvdQ acylase	Glyco luc inh	esBAF inh	Wnt act	Vif imaging	MITF TRPM1 HTS
COCCN1C(=O)c2ccc(C(=O)Nc3nccs3)cc2C1=O	-	-	-	-	-	-
COC(=O)C[C@@H]1C[C@@H]2c3cc(NS(C)(=O)=O)ccc3O[C@@H]2[C@H](CO)O1	.	.	-	.	.	.
O=C1C=C(c2ccc3[nH]ccc3c2)CCC1	-	-	88.0	46.4	-	?
COc1ccc(-c2ccc3c(c2)c(-c2cccs2)c(-c2cc(OC)cc(OC)c2)n3C)cc1	-	-	-	-	-	-
C[C@H](CO)N1C[C@H](C)[C@@H](CN(C)CC2CCCCC2)OCCCC[C@H](C)Oc2ccc(N(C)C)cc2C1=O	.	.	-	.	.	.
O=C(CSc1nnc(-c2cccnc2)o1)Nc1ccc(F)cc1	.	-	-	-	-	.
COc1ccc(/C=N/N=C2/SCC(=O)N2Cc2ccccc2)cc1	-	-	.	56	-	.
Cc1ccc(-c2nnc3n2N=C(c2ccc(Br)cc2)CS3)cc1	-	-	-	-	-	-
C[C@H](CO)N1C[C@H](C)[C@H](CN(C)S(=O)(=O)c2ccc(F)cc2)OCCCC[C@H](C)Oc2ccc(NC(=O)Nc3ccc(F)cc3)cc2C1=O	.	.	-	.	.	.
O=C(Nc1ccccc1)N1CCc2ccccc2C1	-	-	44	54	-	-
O=C(Nc1ccc(NC(=O)c2ccco2)nc1)c1cccc(F)c1	-	-	-	31	-	-
